# Data reported in the supplement of paper PMC8975748.
# Structures can show the parent of a compound that is named as a salt.
# System: Saccharomyces cerevisiae BY4741 SeMeCo community
# Test: z-score of subpopulation abundance vs DMSO median, subpopulation auxotrophic for LU; higher = larger share of this subpopulation than in DMSO controls
# Settings: 10 µM; 24 h; SM minimal medium; subpopulation (auxotrophy): LU
# Protocol: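 Fluorescent four-plasmid SeMeCo (self-establishing metabolically cooperating S. cerevisiae BY4741 community; plasmids pH-mRuby2, pL-mWasabi, pU-eCFP, pM-TagRFP657) was grown 24 h in minimal SM medium with each Selleck FDA-approved drug at 10 µM in 384-well plates. Cells were fixed and imaged by high-content confocal microscopy. For each auxotrophic subpopulation (and the prototroph), a z-score gives the deviation from the DMSO vehicle-control population median.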
row,Compound,z-score of subpopulation abundance
1,O=C(O[C@H]1C[N+]2(CCCOc3ccccc3)CCC1CC2)C(O)(c1cccs1)c1cccs1 [Aclidinium Bromide],0.07
2,CN(C)[C@@H]1C(=O)C(C(N)=O)=C(O)[C@@]2(O)C(=O)C3=C(O)c4c(O)cccc4[C@@](C)(O)[C@H]3C[C@@H]12 [Tetracycline HCl],-0.24
3,C[C@@H]1O[C@@H](O[C@H]2C[C@@H](O)[C@]3(CO)[C@H]4[C@H](O)C[C@]5(C)[C@@H](C6=CC(=O)OC6)CC[C@]5(O)[C@@H]4CC[C@]3(O)C2)[C@H](O)[C@H](O)[C@H]1O [Ouabain],-0.53
4,COc1cc2c(cc1OC)C1CC(=O)C(CC(C)C)CN1CC2 (stereo not given) [Tetrabenazine (Xenazine)],-0.11
5,CN[C@@H]1[C@@H](O)[C@@H](O[C@@H]2[C@@H](O)[C@H](O[C@H]3O[C@H](CN)CC[C@H]3N)[C@@H](N)C[C@H]2N)OC[C@]1(C)O.CN[C@@H]1[C@@H](O)[C@@H](O[C@@H]2[C@@H](O)[C@H](O[C@H]3O[C@H]([C@@H](C)N)CC[C@H]3N)[C@@H](N)C[C@H]2N)OC[C@]1(C)O.CN[C@@H]1[C@@H](O)[C@@H](O[C@@H]2[C@@H](O)[C@H](O[C@H]3O[C@H]([C@@H](C)NC)CC[C@H]3N)[C@@H](N)C[C@H]2N)OC[C@]1(C)O [Gentamicin Sulfate],-0.15
6,CCCCCCCCCCCCCCCC[n+]1ccccc1 [Cetylpyridinium Chloride],4.67
7,C=C[C@H]1CN2CC[C@H]1C[C@H]2[C@H](O)c1ccnc2ccccc12 [Cinchonidine],0.59
8,COc1ccc2c3c([nH]c2c1)C(C)=NCC3 [Harmaline],-7.5
9,CC[C@@]1(O)C(=O)OCc2c1cc1n(c2=O)Cc2cc3ccccc3nc2-1 [Camptothecin],-0.54
10,CN(C)[C@@H]1C(=O)C(C(N)=O)=C(O)[C@@]2(O)C(=O)C3=C(O)c4c(O)cccc4[C@@](C)(O)[C@H]3[C@H](O)[C@@H]12 [Oxytetracycline Dihydrate],-0.6
11,CCCN1C[C@H](CSC)C[C@@H]2c3cccc4[nH]cc(c34)C[C@H]21 [Pergolide Mesylate],-0.8
12,CC(=O)OCC1=C(C(=O)O)N2C(=O)C(N)C2SC1 (stereo not given) [7-Aminocephalosporanic acid],0.09
13,C[N+](C)(C)CCCCCCCCCC[N+](C)(C)C [Decamethonium Bromide],-0.59
14,CC[C@@H](C(N)=O)N1CCCC1=O [Levetiracetam],-0.25
15,CC[C@H]1CN2CC[C@]3(C(=O)Nc4ccccc43)[C@@H]2C[C@@H]1/C(=C\OC)C(=O)OC [Rhynchophylline],0.24
16,CC(NC(C)(C)C)C(=O)c1cccc(Cl)c1 (stereo not given) [Amfebutamone (Bupropion) HCl],0.12
17,N#Cc1nn(-c2c(Cl)cc(C(F)(F)F)cc2Cl)c(N)c1[S+]([O-])C(F)(F)F (stereo not given) [Fipronil],0.06
18,CN[C@@H]1[C@@H](O)[C@@H](O[C@@H]2[C@@H](O)[C@H](O[C@H]3O[C@H]([C@@H](C)O)[C@@H](O)[C@H](O)[C@H]3N)[C@@H](N)C[C@H]2N)OC[C@]1(C)O [Geneticin (G418 Sulfate)],0.61
19,CCN1CC2(OC(=O)c3ccccc3NC(C)=O)CCC(OC)C34C1C(CC23)C1(O)CC(OC)C2CC4C1(O)C2OC (stereo not given) [Lappaconitine],0.55
20,CN1c2ccccc2C(NCCCCCCC(=O)O)c2ccc(Cl)cc2S1(=O)=O (stereo not given) [Tianeptine sodium],-0.24

row,Compound,z-score of subpopulation abundance
1,Cn1cc(C2=C(c3cn(C4CCN(Cc5ccccn5)CC4)c4ccccc34)C(=O)NC2=O)c2ccccc21,0.66
2,CN1C(=O)COc2c(C(=O)NC3CN4CCC3CC4)cc(Cl)cc21 (stereo not given) [Azasetron HCl],-0.43
3,CN1[C@@H]2C[C@@H](OC(=O)[C@H](CO)c3ccccc3)C[C@H]1[C@@H]1O[C@@H]12 [Scopolamine HBr],0.22
4,C=C(C)[C@H]1Cc2c(ccc3c2O[C@@H]2COc4cc(OC)c(OC)cc4[C@@H]2C3=O)O1 [Rotenone (Barbasco)],0.18
5,Cc1cc(C(C#N)c2ccc(Cl)cc2)c(Cl)cc1NC(=O)c1cc(I)cc(I)c1O (stereo not given) [Closantel],0.89
6,CNC1CC(N)C(O)C(OC2OC(CO)C(O)C3OC4(OC(C(N)CO)C(O)C(O)C4O)OC23)C1O (stereo not given) [Hygromycin B],0.34
7,CCN(C)C(=O)Oc1cccc([C@H](C)N(C)C)c1 [Rivastigmine Tartrate],0.44
8,CC(=O)O[C@H]1C[C@@H]2CC[C@@H]3[C@H](CC[C@@]4(C)[C@H]3C[C@H]([N+]3(C)CCCCC3)[C@@H]4OC(C)=O)[C@@]2(C)C[C@@H]1[N+]1(C)CCCCC1 [Pancuronium dibromide],0.2
9,CN(C)[C@@H]1C(=O)C(C(N)=O)=C(O)[C@@]2(O)C(=O)C3=C(O)c4c(O)cccc4[C@@](C)(O)[C@H]3[C@H](O)[C@@H]12 [Oxytetracycline (Terramycin)],0.73
10,CN1[C@@H]2CC[C@H]1C[C@@H](OC(=O)[C@H](CO)c1ccccc1)C2 [Hyoscyamine],0.31
11,N[C@@H]1C[C@H]1c1ccccc1 [Tranylcypromine (2-PCPA) HCl],-0.31
12,C=CC[C@]1(O)CC[C@H]2[C@@H]3CCC4=CC(=O)CCC4=C3C=C[C@@]21C [Altrenogest],-0.55
13,CN(C)C(=O)Oc1ccc[n+](C)c1 [Pyridostigmine Bromide],0.57
14,COc1ccc(C(CN(C)C)C2(O)CCCCC2)cc1 (stereo not given) [Venlafaxine],0.97
15,C=CCN1C[C@H](C(=O)N(CCCN(C)C)C(=O)NCC)C[C@@H]2c3cccc4[nH]cc(c34)C[C@H]21 [Cabergoline],1.61
16,CN1[C@@H]2CC[C@H]1C[C@@H](OC(=O)C(CO)c1ccccc1)C2 (stereo not given in full) [Atropine sulfate monohydrate],-0.08
17,COc1ccc(C(CN(C)C)C2(O)CCCCC2)cc1 (stereo not given) [Venlafaxine HCl],-0.06
18,CC(C)=CCOc1c2occc2cc2ccc(=O)oc12 [Imperatorin],0.92
19,CCN(CC)CCOC(=O)C(O)(c1ccccc1)c1ccccc1 [Benactyzine hydrochloride],1.57
20,CC1(C)SC2C(N)C(=O)N2C1C(=O)O (stereo not given) [6-Aminopenicillanic acid],0.32
